# Measured values as given in PubChem BioAssay (Tox21).
# Results filed as inconclusive are left out. Where a call stands in place of a potency, no number is given. Calls of active or inactive are those of the source. Unless noted, calls follow the shape of the dose curve; as a rule, active = well fitted curve in the direction sought with a large enough effect in the repeat runs; inconclusive = weak or mixed curves; inactive = no such curve, though single readings can be large; an effect the other way counts as inactive or inconclusive.
# What was measured:
# [1] = qHTS assay for small molecules that induce genotoxicity in human embryonic kidney cells expressing luciferase-tagged ATAD5 (AID 651632); also: nearly all actives have a fitted effect of over 15% in size
# In short: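 HEK293T cells carrying a luciferase reporter tagged to ATAD5 were exposed to compound or DMSO vehicle for 16 hr at 37C, 5% CO2. Amplite was added, and after 30 min at room temperature luciferase activity was read as a marker of ATAD5 induction.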
# [2] = qHTS assay to test for compound auto fluorescence at 590 nm (red) in HepG2 cells (AID 720674)
# In short: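 HepG2 cells, 2,000 per well in MEM with 10% FBS, attached overnight at 37 C, then got 23 nL compound or DMSO. After 1 hr at 37 C, 5% CO2, red fluorescence was read at 540/590 nm against Rose Bengal sodium as reference.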
# [3] = qHTS assay to test for compound auto fluorescence at 535 nm (green) in HepG2 cells (AID 720675)
# [4] = qHTS assay to test for compound auto fluorescence at 590 nm (red) in HEK293 cells (AID 720679)
# In short: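 Plates of HEK293 cells (10% dialyzed FBS) are treated with 23 nL compound or DMSO vehicle after a 4-5 hr attachment period, incubated overnight at 37C, and read for red fluorescence at 540/590nm.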
# [5] = qHTS assay to test for compound auto fluorescence at 535 nm (green) in HEK293 cells (AID 720680)
# [6] = qHTS assay to test for compound auto fluorescence at 460 nm (blue) in HEK293 cell free culture (AID 720681)
# In short: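 Compounds were added to cell-free DMEM with 10% FBS and fluorescence read directly. The blue channel used 405 nm excitation and 460 nm emission, with triamterene as the reference fluorophore.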
# [7] = qHTS assay to test for compound auto fluorescence at 535 nm (green) in HEK293 cell free culture (AID 720682)
# In short: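 Cell-free medium (DMEM, 10% FBS) receives compound or DMSO by pintool. Plate read directly at Ex 485/Em 535 nm. Signal converted to fluorescein equivalency.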
# [8] = qHTS assay to test for compound auto fluorescence at 590 nm (red) in HEK293 cell free culture (AID 720683)
# In short: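 Cell-free wells of DMEM with 10% FBS received compound, and intrinsic fluorescence was read at excitation/emission 540/590 nm. Values expressed as equivalence to Rose Bengal sodium.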
# [9] = qHTS assay to test for compound auto fluorescence at 590 nm (red) in HepG2 cell free culture (AID 720684)
# In short: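 Compound was pinned into wells holding MEM with 10% FBS and no cells, and red fluorescence was read at Ex/Em 540/590 nm. Signal is expressed as auto fluorescence equivalency relative to Rose Bengal sodium.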
# [10] = qHTS assay to test for compound auto fluorescence at 460 nm (blue) in HepG2 cell free culture (AID 720685)
# In short: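 Compound (23 nL) or DMSO pinned into cell-free MEM with 10% FBS; blue fluorescence read at 405/460 nm excitation/emission, expressed as auto-fluorescence equivalency to triamterene.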
# [11] = qHTS assay to test for compound auto fluorescence at 535 nm (green) in HepG2 cell free culture (AID 720686)
# [12] = qHTS assay to test for compound auto fluorescence at 460 nm (blue) in HepG2 cells (AID 720687)
# In short: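 HepG2 cells in MEM with 10% FBS, attached overnight at 37 C, were exposed to compound or DMSO for 1 hr at 37 C, 5% CO2. Blue fluorescence was read at 405/460 nm, with triamterene as reference fluorophore.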
# [13] = molecular target: Glucocorticoid receptor (Homo sapiens) (UniProt P04150); experiment: qHTS assay to identify small molecule agonists of the glucocorticoid receptor (GR) signaling pathway (AID 720691; active = well fitted activation curve with a large enough effect in the signal ratio in the repeat runs, not every such curve was filed as active; the % refers to the signal ratio)
# Sequence of Glucocorticoid receptor (Homo sapiens) (P04150 whole entry, looked up): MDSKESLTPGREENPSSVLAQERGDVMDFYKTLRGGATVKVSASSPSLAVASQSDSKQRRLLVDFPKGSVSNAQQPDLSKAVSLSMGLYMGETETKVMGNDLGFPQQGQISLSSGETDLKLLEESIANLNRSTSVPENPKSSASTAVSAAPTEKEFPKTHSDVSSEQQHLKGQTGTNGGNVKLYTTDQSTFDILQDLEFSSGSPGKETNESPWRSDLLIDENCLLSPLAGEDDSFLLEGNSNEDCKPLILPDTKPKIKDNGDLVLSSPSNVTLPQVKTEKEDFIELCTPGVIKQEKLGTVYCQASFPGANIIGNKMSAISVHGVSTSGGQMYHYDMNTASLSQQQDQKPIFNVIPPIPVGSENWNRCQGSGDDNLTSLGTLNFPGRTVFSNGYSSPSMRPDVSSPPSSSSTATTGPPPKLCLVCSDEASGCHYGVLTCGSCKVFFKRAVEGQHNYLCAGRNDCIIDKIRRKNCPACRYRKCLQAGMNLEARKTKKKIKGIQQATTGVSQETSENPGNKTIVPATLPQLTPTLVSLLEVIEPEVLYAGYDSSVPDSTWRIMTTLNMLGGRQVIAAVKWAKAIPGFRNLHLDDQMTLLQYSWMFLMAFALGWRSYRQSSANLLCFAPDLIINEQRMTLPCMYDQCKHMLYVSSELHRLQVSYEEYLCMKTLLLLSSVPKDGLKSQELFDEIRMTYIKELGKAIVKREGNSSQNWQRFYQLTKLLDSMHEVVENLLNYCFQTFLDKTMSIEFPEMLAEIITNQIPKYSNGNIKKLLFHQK
# In short: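 GR-bla HeLa cells (beta-lactamase reporter under glucocorticoid response element) were plated 4 h at 37 C/5% CO2, given compounds in DMSO, and incubated 18 h at 37 C. LiveBLAzer B/G FRET substrate was added for 2 h at room temperature, then fluorescence intensity read.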
# [14] = qHTS assay for small molecules that induce genotoxicity in human embryonic kidney cells expressing luciferase-tagged ATAD5 - cell viability (AID 651634; calls by dose curve; also: nearly all actives have a fitted effect of over 25% in size; also: potency is read from the fitted curve at half-maximal effect)
# In short: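 HEK293T cells expressing luciferase-tagged ATAD5 were exposed to compound or DMSO for 15.5 hr at 37C, 5% CO2. Viability was then read as live-cell protease activity by CellTiter-Fluor fluorescence after 30 min at 37C.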
# [15] = qHTS assay for small molecule disruptors of the mitochondrial membrane potential - cell viability (AID 720634; calls by dose curve; also: nearly all actives have a fitted effect of over 20% in size; also: potency is read from the fitted curve at half-maximal effect)
# In short: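 HepG2 cells seeded overnight at 37 C, then exposed to compound or DMSO for 1 hr at 37 C, 5% CO2. m-MPI dye added, then CellTiter-Glo for 30 min at room temperature; viability read as ATP luminescence.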
# [16] = qHTS assay to test for compound auto fluorescence at 460 nm (blue) in HEK293 cells (AID 720678)
# In short: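 After cell attachment (4-5 hr, 37C), compounds were pinned onto HEK293 monolayers in 10% dialyzed FBS medium. The blue channel (405/460 nm) was read following overnight culture. Equivalency was calculated against triamterene.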
# [17] = molecular target: Glucocorticoid receptor (Homo sapiens) (UniProt P04150); experiment: qHTS assay to identify small molecule antagonists of the glucocorticoid receptor (GR) signaling pathway (AID 720692; active = well fitted inhibition curve with a large enough effect in the signal ratio in the repeat runs, not every such curve was filed as active; the % refers to the signal ratio)
# In short: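 GR-bla HeLa cells (beta-lactamase reporter under glucocorticoid response element) were pre-plated 4 h at 37 C, treated with compounds plus 5 nM dexamethasone (final) for 18 h, then read by LiveBLAzer B/G FRET fluorescence after 2 h.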
# [18] = qHTS assay for small molecule agonists of the p53 signaling pathway - cell viability (AID 651633; calls by dose curve;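 also: p53RE-bla HCT reporter cells with a stable beta-lactamase p53 reporter; series mostly up to about 83 µM; nearly all actives have a fitted effect of over 30% in size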)
# In short: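 p53RE-bla cells were treated with compound for 16 hours at 37 C. Cytotoxicity was then measured as CellTiter-Glo luminescence after 30 min at room temperature.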
# [19] = qHTS assay for small molecule disruptors of the mitochondrial membrane potential (AID 720635); also: potency is read from the fitted curve at half-maximal effect
# In short: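 HepG2 cells exposed to compound 1 hr at 37C, then Mito-MPS dye 30 min. Ratio read of aggregate (540/590 nm) versus monomer (490/535 nm) fluorescence.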
Structure (SMILES),Potency [1],outcome [2],outcome [3],outcome [4],outcome [5],outcome [6],outcome [7],outcome [8],outcome [9],outcome [10],outcome [11],outcome [12],outcome [13],Potency [14],Potency [15],outcome [16],Potency [17],Potency [18],Potency [19]
COC(=O)C(C)N(C(=O)Cc1ccccc1)c1c(C)cccc1C (stereo not given),inactive,inactive,inactive,inactive,inactive,inactive,inactive,inactive,inactive,inactive,inactive,inactive,inactive,,,,,,
CC(=O)[C@H]1CC[C@H]2[C@@H]3CC[C@H]4C[C@](C)(O)CC[C@]4(C)[C@H]3CC[C@]12C,inactive,inactive,inactive,inactive,inactive,inactive,inactive,,inactive,inactive,inactive,inactive,inactive,inactive,inactive,inactive,inactive,,
C=CCN1CC[C@]23c4c5ccc(O)c4O[C@H]2C(=O)CC[C@@]3(O)[C@H]1C5,,inactive,inactive,inactive,inactive,,inactive,inactive,inactive,inactive,inactive,inactive,,inactive,inactive,inactive,,inactive,
O=C(OC1CCCCC1)c1ccccc1C(=O)OC1CCCCC1,inactive,inactive,inactive,,inactive,inactive,inactive,inactive,inactive,inactive,inactive,inactive,inactive,inactive,,inactive,,,28.8 µM (active)
CCCCC(O)(Cn1cncn1)c1ccc(Cl)cc1Cl (stereo not given),inactive,inactive,inactive,inactive,inactive,inactive,inactive,inactive,inactive,inactive,inactive,inactive,inactive,,,inactive,,,54.4 µM (active)
CC(=O)c1cc2c(cc1C)C(C)(C)C(C)CC2(C)C (stereo not given),inactive,inactive,inactive,inactive,inactive,inactive,inactive,inactive,inactive,inactive,inactive,inactive,,,,,,,
O=C(O)C(F)(F)C(F)(F)C(F)(F)C(F)(F)C(F)(F)C(F)(F)C(F)(F)C(F)(F)C(F)(F)F,inactive,inactive,inactive,inactive,inactive,inactive,inactive,inactive,inactive,inactive,inactive,inactive,inactive,inactive,inactive,inactive,inactive,,
Cl/C=C\Cl,inactive,inactive,inactive,inactive,inactive,inactive,inactive,inactive,inactive,inactive,inactive,inactive,,inactive,inactive,,inactive,,
CC(O)(CS(=O)(=O)c1ccc(F)cc1)C(=O)Nc1ccc(C#N)c(C(F)(F)F)c1 (stereo not given),inactive,inactive,inactive,inactive,inactive,inactive,inactive,inactive,inactive,inactive,inactive,inactive,inactive,inactive,,,inactive,,
CC(C)(C)c1cc([N+](=O)[O-])cc([N+](=O)[O-])c1O,inactive,inactive,inactive,inactive,inactive,inactive,inactive,,inactive,inactive,inactive,inactive,inactive,6.09 µM (active),,inactive,,,0.484 µM (active)
[CH3][Sn]([CH3])([Cl])[Cl],inactive,inactive,inactive,,inactive,inactive,inactive,inactive,inactive,inactive,inactive,inactive,,,inactive,inactive,,,inactive
O=C(NC(=O)c1c(F)cccc1F)Nc1cc(Cl)c(Oc2ncc(C(F)(F)F)cc2Cl)c(Cl)c1,inactive,inactive,inactive,inactive,inactive,inactive,inactive,inactive,inactive,inactive,inactive,inactive,inactive,inactive,,inactive,,,
O=C=Nc1ccc(Cl)cc1,,inactive,inactive,,inactive,inactive,inactive,inactive,inactive,inactive,inactive,inactive,,,21.7 µM (active),inactive,,inactive,
CC(C)(C)C(O)C(Oc1ccc(Cl)cc1)n1cncn1 (stereo not given),inactive,inactive,inactive,inactive,inactive,inactive,inactive,inactive,inactive,inactive,,inactive,,,,inactive,,,
O=C(O)CC(Cl)C(=O)O (stereo not given),inactive,inactive,inactive,inactive,inactive,inactive,inactive,,inactive,inactive,inactive,inactive,inactive,,,inactive,inactive,,
O=C(O)C1(c2ccc3c(c2)OC[C@H](Cc2ccc(-c4ccccc4)cc2)[C@H]3O)CCCC1,inactive,inactive,inactive,inactive,inactive,inactive,inactive,,inactive,inactive,,inactive,,inactive,inactive,inactive,,,
CS/C(C)=N/OC(=O)N(C)SN(C)C(=O)O/N=C(\C)SC,inactive,inactive,inactive,inactive,inactive,inactive,inactive,inactive,inactive,inactive,inactive,inactive,inactive,,inactive,inactive,,,inactive
Cl/C=C\C[N+]12CN3CN(CN(C3)C1)C2,,inactive,inactive,inactive,inactive,inactive,inactive,inactive,inactive,inactive,inactive,inactive,inactive,,inactive,inactive,,inactive,inactive
